The nature of test [1]: binders of probe aFSTL3 on microarray, primary screen, stem cell growth factor project, biochemical, small-molecule microarray, fluorescence 635/667 (AID 1064).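 Also: measures binding of the biotinylated anti-FSTL3 antibody to printed compounds.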 The settings on record: higher = more signal.
Test [2] is described as follows: binders from COS7 lysate, DM2A8 probe, primary screen, torsin A project, cell lysate, small-molecule microarray, fluorescence 635/667 (AID 1065). Particulars: higher = more signal, COS7 lysate expressing mutant human TOR1A.
A short description of test [3]: binders of probe aFGF2 on microarray, primary screen, stem cell growth factor project, biochemical, small-molecule microarray, fluorescence 635/667 (AID 1067).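 Also: measures binding of biotinylated aFGF2 protein to printed compounds on slides; z-score merges feature fluorescence and signal-to-noise across triplicate slides.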 The settings on record: higher = more signal.
The nature of test [4]: binders of probe aFGF10 on microarray, primary screen, stem cell growth factor project, biochemical, small-molecule microarray, fluorescence 635/667 (AID 1071).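 Also: score merges 667 nm spot intensity and signal to noise from triplicate slides.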 Particulars: higher = more signal.
Test [5] addresses Neurogenic locus notch homolog protein 2 (Homo sapiens) (UniProt Q04721). Nature of the test: Notch2 binders on small-molecule microarrays, primary screen, biochemical, small-molecule microarray, 635 nm fluorescence, stem cell growth factors (AID 1073). Particulars: Notch2 binding, higher = more signal.
The target in test [6] is Pro-neuregulin-1, membrane-bound isoform (Homo sapiens) (UniProt Q02297). Nature of the test: NRG1 binders on small-molecule microarrays, primary screen, psychiatric disease protein project, biochemical, small-molecule microarray, fluorescence 635/667 (AID 1075).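 Also: score combines 667 nm spot fluorescence with signal to noise.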 The settings on record: NRG1 binding, 635 nm fluorescence, higher = more signal.
For test [7], the system named is Neuregulin-1 EGF-like domain. Briefly: binders of neuregulin-1 EGF-like domain, primary screen, biochemical, small-molecule microarray, 635 nm fluorescence (AID 1081).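 Also: binding of the protein to compounds printed on small-molecule microarray slides.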 The settings on record: small-molecule microarray binding, higher = more signal.
A short description of test [8]: FRG1 promoter luciferase signal modulators, primary screen, FRG1 inhibition for FSHD, cell-based, C2C12 myotubes, firefly/Renilla luciferase, luminescence (AID 1084). Particulars: higher = more signal, called active from +8 up or from −8 down.
Test [9] in a line: binders of probe aFST on microarray, primary screen, stem cell growth factor project, biochemical, small-molecule microarray, fluorescence 635/667 (AID 1086).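 Also: score merges 667 nm fluorescence with signal-to-noise of each printed compound spot.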 The settings on record: higher = more signal.
The nature of test [10]: binders of probe aHhip on microarray, primary screen, stem cell growth factor project, biochemical, small-molecule microarray, fluorescence 635/667 (AID 1087).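 Also: score merges spot fluorescence at 667nm with spot signal to noise ratio.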 The settings on record: higher = more signal.
For test [11], the system named is PRMT1 (protein arginine N-methyltransferase 1). Briefly: PRMT1 binders on small-molecule microarrays, primary screen, biochemical, small-molecule microarray, 635 nm fluorescence (AID 1088).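 Also: binding of Prmt1 protein to compounds spotted on small-molecule microarray slides.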 The settings on record: small-molecule microarray binding, higher = more signal.
Test [12] can be described thus: yeast growth modulation, basal conditions, primary screen, YJM789 clinical isolate, OD600, 24 h (AID 1089).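 Also: growth of clinical yeast isolate S. cerevisiae YJM 789 seeded 1000 cells per well; test concentration not given here.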 Particulars: S. cerevisiae YJM789 growth, higher = more signal, called active from +8 up or from −8 down.
A short description of test [13]: fission yeast growth modulation, primary screen, strain 972, OD600, 24 h, no modulator (AID 1090).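 Also: basal condition with compound alone and no growth modifier present; test concentration not given here.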 The settings on record: S. pombe 972 growth, higher = more signal, called active from +8 up or from −8 down.
Test [14] can be described thus: S. cerevisiae growth modulation with rapamycin, primary screen, strain BY4716, OD600, 96 h (AID 1091). Also: test concentration not given here. The settings on record: higher = more signal, called active from +8 up or from −8 down.
Test [15] deals with Torsin-1A-interacting protein 2 (Homo sapiens) (UniProt Q8NFQ8). Nature of the test: LULL1 binders on small-molecule microarray, primary screen, cell lysate, human LULL1 lysate, 635/667 nm fluorescence (AID 1092).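 Also: score merges per-feature 667 nm fluorescence with signal-to-noise.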 The settings on record: hLULL1 lysate binding, 635 nm fluorescence, higher = more signal.
Test [16] in a line: E. coli growth modulation, two-sided OD650, primary screen, E. coli filamentation project, strain DRC41, 24 h (AID 1093).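 Also: MC1000 strain lacking acrAB efflux and sulA so SOS filamentation is blocked; test concentration not given here.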 Particulars: OD650, 24 h, higher = more signal, called active from +8 up or from −8 down.
The nature of test [17]: small-molecule microarray binders of probe aLefty2, primary screen, biochemical, biotinylated probe, 635/667 nm fluorescence (AID 1094).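 Also: score merges spot fluorescence near 667 nm with spot signal-to-noise ratio.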 The settings on record: higher = more signal.
Test [18] concerns Noggin (protein binding on small-molecule microarray). Nature of the test: Noggin binders on small-molecule microarray, primary screen, biochemical, 635/667 nm fluorescence (AID 1095).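 Also: score merges 667 nm feature fluorescence with signal to noise over triplicate slides.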 Particulars: 635 nm fluorescence, higher = more signal.
Test [19] deals with Neurogenic locus notch homolog protein 3 (Homo sapiens) (UniProt Q9UM47). Nature of the test: NOTCH3 binders on small-molecule microarray, primary screen, biochemical, 635/667 nm fluorescence (AID 1096). Particulars: NOTCH3 binding, 635 nm fluorescence, higher = more signal.
Test [20] is described as follows: small-molecule microarray binders of probe aEGFR, primary screen, biochemical, biotinylated probe, 635/667 nm fluorescence (AID 1097).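 Also: probe is a biotinylated anti-EGFR antibody binding compounds printed on slides; score combines fluorescence near 667 nm and signal to noise of each spot.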 The settings on record: higher = more signal.

Activity calls are given as the source filed them.

Sequence of Torsin-1A-interacting protein 2 (Homo sapiens) (Q8NFQ8 whole entry, looked up): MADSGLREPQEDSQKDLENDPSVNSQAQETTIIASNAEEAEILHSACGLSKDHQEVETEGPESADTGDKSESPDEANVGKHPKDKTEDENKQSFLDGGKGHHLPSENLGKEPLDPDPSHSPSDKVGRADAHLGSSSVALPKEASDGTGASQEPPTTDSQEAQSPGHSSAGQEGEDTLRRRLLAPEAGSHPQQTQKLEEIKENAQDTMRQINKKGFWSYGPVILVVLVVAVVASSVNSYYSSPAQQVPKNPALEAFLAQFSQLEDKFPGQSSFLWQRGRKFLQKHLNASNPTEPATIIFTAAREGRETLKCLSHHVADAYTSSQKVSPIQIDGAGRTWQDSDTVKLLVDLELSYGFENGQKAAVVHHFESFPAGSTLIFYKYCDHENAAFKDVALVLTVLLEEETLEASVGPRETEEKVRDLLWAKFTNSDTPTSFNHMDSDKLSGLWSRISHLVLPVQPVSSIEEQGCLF
Sequence of Neurogenic locus notch homolog protein 3 (Homo sapiens) (Q9UM47 whole entry, looked up): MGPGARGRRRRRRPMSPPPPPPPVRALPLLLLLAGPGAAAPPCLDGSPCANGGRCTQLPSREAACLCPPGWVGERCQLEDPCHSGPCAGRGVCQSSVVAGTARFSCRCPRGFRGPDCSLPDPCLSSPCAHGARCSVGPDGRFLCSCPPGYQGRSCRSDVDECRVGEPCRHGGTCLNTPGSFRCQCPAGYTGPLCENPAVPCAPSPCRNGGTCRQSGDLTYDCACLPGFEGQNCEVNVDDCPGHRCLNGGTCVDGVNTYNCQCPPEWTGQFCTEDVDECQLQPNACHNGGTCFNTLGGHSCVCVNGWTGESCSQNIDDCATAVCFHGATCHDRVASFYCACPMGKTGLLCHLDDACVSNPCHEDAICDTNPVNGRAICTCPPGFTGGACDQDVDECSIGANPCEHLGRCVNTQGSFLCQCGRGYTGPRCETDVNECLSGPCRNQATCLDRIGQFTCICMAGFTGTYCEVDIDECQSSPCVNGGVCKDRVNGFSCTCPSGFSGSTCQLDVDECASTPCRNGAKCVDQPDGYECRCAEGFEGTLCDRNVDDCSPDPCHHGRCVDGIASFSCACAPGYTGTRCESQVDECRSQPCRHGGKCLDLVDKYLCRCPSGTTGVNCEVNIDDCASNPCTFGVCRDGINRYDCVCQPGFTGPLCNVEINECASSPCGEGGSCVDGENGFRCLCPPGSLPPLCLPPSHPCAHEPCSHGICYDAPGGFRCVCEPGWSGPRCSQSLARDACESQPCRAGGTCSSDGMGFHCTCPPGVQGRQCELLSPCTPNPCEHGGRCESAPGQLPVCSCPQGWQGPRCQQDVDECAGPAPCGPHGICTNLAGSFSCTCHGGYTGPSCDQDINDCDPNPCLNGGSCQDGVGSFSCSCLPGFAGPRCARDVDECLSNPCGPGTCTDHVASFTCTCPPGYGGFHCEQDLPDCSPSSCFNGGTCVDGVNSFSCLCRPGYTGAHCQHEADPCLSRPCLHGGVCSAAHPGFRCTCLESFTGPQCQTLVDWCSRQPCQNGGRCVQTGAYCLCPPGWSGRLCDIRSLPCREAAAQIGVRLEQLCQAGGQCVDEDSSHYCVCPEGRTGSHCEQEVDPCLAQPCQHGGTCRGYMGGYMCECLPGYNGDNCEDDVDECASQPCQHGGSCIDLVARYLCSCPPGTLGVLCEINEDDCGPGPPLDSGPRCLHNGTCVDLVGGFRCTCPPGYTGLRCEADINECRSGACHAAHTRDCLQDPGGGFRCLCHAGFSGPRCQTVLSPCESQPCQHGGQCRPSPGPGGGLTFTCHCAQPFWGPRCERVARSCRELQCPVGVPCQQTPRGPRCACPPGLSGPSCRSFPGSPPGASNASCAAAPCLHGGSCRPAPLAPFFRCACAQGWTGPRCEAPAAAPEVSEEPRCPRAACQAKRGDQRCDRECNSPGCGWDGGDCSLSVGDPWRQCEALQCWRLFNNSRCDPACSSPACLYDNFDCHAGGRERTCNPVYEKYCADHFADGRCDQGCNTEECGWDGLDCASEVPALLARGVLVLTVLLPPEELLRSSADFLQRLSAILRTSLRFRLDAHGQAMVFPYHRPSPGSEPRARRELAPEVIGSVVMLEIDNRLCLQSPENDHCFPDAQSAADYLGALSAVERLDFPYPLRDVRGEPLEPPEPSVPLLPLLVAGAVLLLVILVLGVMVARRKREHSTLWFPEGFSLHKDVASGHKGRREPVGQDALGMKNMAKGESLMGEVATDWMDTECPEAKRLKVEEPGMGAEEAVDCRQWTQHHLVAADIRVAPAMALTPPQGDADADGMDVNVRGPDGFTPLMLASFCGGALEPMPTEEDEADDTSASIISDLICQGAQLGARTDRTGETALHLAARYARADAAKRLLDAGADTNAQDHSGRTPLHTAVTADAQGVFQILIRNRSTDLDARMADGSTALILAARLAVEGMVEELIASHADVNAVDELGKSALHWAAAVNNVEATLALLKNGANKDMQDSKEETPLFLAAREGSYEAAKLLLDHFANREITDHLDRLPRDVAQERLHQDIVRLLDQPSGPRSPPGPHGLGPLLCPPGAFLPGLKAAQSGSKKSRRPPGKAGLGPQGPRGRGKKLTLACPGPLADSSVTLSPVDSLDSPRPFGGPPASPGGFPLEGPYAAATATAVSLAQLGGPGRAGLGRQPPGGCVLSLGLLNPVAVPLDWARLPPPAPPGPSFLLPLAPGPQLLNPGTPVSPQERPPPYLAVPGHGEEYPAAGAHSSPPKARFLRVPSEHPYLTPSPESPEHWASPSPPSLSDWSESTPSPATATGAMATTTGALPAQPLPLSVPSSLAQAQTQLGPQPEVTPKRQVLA
Sequence of Pro-neuregulin-1, membrane-bound isoform (Homo sapiens) (Q02297 whole entry, looked up, the tested form may be a part, canonical isoform): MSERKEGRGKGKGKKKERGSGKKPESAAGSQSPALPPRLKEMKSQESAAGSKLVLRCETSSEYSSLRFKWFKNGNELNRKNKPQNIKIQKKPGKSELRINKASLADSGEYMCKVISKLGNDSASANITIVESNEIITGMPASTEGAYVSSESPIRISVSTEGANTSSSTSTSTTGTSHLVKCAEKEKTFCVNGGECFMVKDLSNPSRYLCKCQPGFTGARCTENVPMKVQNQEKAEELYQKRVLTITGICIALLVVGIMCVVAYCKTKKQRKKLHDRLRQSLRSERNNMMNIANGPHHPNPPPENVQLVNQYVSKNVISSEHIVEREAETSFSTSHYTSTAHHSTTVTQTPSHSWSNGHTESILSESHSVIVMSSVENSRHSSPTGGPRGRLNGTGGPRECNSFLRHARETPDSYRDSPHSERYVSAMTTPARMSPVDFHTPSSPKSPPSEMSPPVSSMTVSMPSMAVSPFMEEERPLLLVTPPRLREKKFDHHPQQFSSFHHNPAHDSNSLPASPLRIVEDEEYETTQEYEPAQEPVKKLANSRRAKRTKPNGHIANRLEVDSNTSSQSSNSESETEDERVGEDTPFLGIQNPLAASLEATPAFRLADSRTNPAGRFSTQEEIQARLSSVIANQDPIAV

For the compound `O=C1N(Cc2ccccc2)c2ccccc2C[C@]12N=C(c1ccc(OCCCO)cc1)O[C@@H]2c1ccccc1`, the composite z-score in [1] is 0.0854; in test [2], 0.278; in test [3], -0.125; in [4], 0.576; in test [5], 0.699; in test [6], 0.888. Also, the composite z-score was 1.09 in [7]; -0.0607 in test [9]; -0.0994 in test [10]; 1.21 in test [11]; 2.42 in test [15]; 0.102 in test [17]. For the same compound, the composite z-score was 0.885 in test [18], 1.03 in test [19] and -0.0549 in test [20]. The z-score in test [8] was -0.724 (inactive); in [12], 1.1 (inactive); in [13], 0.6 (inactive); in test [14] it was 5.61 (inactive); in [16], 0.316 (inactive).
Consider `CN1C(=O)C2C=CC(C(O)c3cccn3C)N(Nc3ccc([N+](=O)[O-])cc3[N+](=O)[O-])C2C1=O` (stereo not given), for which the composite z-score is 0.108 in test [1]; -0.0125 in test [2]; 0.157 in [3]; 0.162 in test [4]; 1.05 in test [5]; 0.392 in test [6]. Besides, the composite z-score in [7] is 0.828; in test [9], 0.477; in test [10], -0.0631; in [11] it was 0.0715; in test [15] it was 0.711; in test [17], 0.269. In addition, the composite z-score is 0.5 in test [18], -0.266 in test [19] and 0.0365 in test [20]. The z-score is 0.351 (inactive) in [8]; 0.82 (inactive) in test [12]; 1.33 (inactive) in [13]; 0.731 (inactive) in test [14]; -0.345 (inactive) in test [16].
For the compound `CC(C)C(CO)N1C(=O)[C@@H]2C3C(=O)OCCC/C=C\[C@H]3OC23C=CCN(c2ccc4ccccc4c2)C(=O)[C@@H]13` (stereo not given in full), the composite z-score in [1] was -0.08; in test [2] it was -0.623; in test [3], -0.076; in test [4] it was -0.12; in test [5], -1; in test [6], 0.99. Further, the composite z-score in test [7] is 1.48; in test [9] it was -0.412; in [10] it was 0.176; in [11], -0.403; in test [15], 1.34; in test [17] it was -0.0928. The composite z-score in [18] was -0.469; in [19], 0.121; in test [20], -0.203. Also, the z-score in test [8] was 0.759 (inactive); in test [12] it was -0.25 (inactive); in [13] it was -1.45 (inactive); in test [14] it was -0.0641 (inactive); in [16], -0.395 (inactive).
As for `CN(C)C(=O)[C@]1(CCC(=O)OC(C)(C)C)N=C(c2ccc(OCCCO)cc2)O[C@@H]1c1ccccc1CN=[N+]=[N-]`, the composite z-score stood at 0.292 in [1]; 1.28 in test [2]; 0.485 in test [3]; 0.488 in test [4]; 0.934 in test [5]; 1.89 in test [6]. The composite z-score in [7] was 1.15; in test [9], 1.34; in test [10], -0.476; in test [11] it was 1.18; in test [15], 3.81; in test [17], 0.0987. Besides, the results for the composite z-score in [18], in [19] and in [20] were 0.717, -0.162 and -0.149, respectively. The z-score in test [8] is 3.58 (inactive); in [12], -0.299 (inactive); in test [13] it was -1.65 (inactive); in test [14] it was -0.619 (inactive); in test [16] it was 0.682 (inactive).
Take `COc1cccc(C)c1NC(=O)O[C@H]1[C@H](OC(=O)Nc2ccc3c(c2)OCO3)[C@@H](OC(=O)Nc2ccc3c(c2)OCO3)[C@@H](OC)O[C@@H]1CO`: the composite z-score in [1] was -0.0021; in test [2], 0.893; in [3] it was 0.121; in test [4], 1.07; in [5] it was 1.65; in test [6], -0.0548. The composite z-score in [7] was 1.07; in test [9] it was 1.17; in [10], 0.0243; in test [11], 1.54; in [15], 3.58; in test [17] it was 0.218. The composite z-score in test [18] was 1.4; in test [19], 1.04; in test [20], -0.0031. Moreover, the z-score was 6.28 (inactive) in [8]; 1.94 (inactive) in test [12]; 2.2 (inactive) in test [13]; 8.01 (active) in test [14]; 1.23 (inactive) in test [16].

The values are drawn from PubChem BioAssay.
